CHX counter: affects cycloheximide protein synthesis inhibition readout, counter-screen. max response, %. cell reporter, cycloheximide protein synthesis inhibition counterscreen. AID 2314. 12% of 300,000 active; in the data active = max response mostly above about 13%, no sharp cut-off; inactive = mostly below about 14%; note: read at 38.3 µM for the half of the compounds with a filed dose; 0% is about no effect
Shiga toxin inh: blocks Shiga toxin action in Vero cells; inhibition, % at 38.7 µM; Vero cells, Shiga toxin protein synthesis inhibition reporter; 9.2% of 290,000 active; in the data active = inhibition mostly above about 28%, no sharp cut-off; inactive = mostly below about 43%; note: 0% is about no effect
HCMV inh: inhibitors of human cytomegalovirus; HFF cells, HCMV-luciferase reporter, 72 h; active compounds read low; activity change, negative = inhibition, % at 57.5 µM; 4.5% of 410,000 active; in the data active = activity change below about -60%; inconclusive = no clear call, values can overlap the other calls; inactive = above about -39%; note: % is set by controls: 0 for no effect and ±100 for the full control effect
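Screen run at 2 compound doses on HFFs infected with reporter HCMV, MOI 1 PFU/cell. Luciferase activity from cell lysates at 72 h post infection gave inhibition relative to buffer-only and Salinomycin wells.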
Pf growth 96h: inhibits malaria parasite growth, 96 h. P. falciparum luciferase reporter growth, 96 h. Potency, µM (top dose mostly 28.7 µM), inactives show top-dose activity change, negative = inhibition, most hits filed as inhibitors. 6.9% of 320,000 active; note: potency is the fitted concentration of half-maximal effect; % is set by controls: 0 for no effect and ±100 for the full control effect
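Two-generation exposure (96 h) targets delayed-death phenotype. Reporter parasites carrying integrated firefly luciferase, in red cells at 2% hematocrit and 0.05% parasitemia final, kept at 37 C, 5% CO2; luminescence loss indicates inhibition.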
Pf growth 48h: inhibits P. falciparum growth in the first generation, 48 h. 5.9% of 310,000 active. P. falciparum luciferase growth in erythrocytes, 48 h. AID 504832. Potency, µM (highest dose often 28.7 µM), for inactives: top-dose activity change, negative = inhibition, hits mostly inhibitors; note: potency is the fitted concentration of half-maximal effect; % is set by controls: 0 for no effect and ±100 for the full control effect
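Growth was read as firefly luciferase luminescence after a 48 h, 37 C, 5% CO2 exposure of compounds to reporter-bearing P. falciparum cultures (0.1% parasitemia, 2% hematocrit final) in Albumax-supplemented RPMI 1640.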
* hit, by the source's call; i = inactive; ? = inconclusive; nt = no result given; [ ] = dose if it differs, or a comment. An excerpt weighted towards active compounds, which were near 20% of everything screened. Unless noted, calls come from the whole dose curve; as a rule, active = well fitted inhibition curve with a large enough effect; inconclusive = small, poorly fitted or top-dose-only effect, or another doubt; inactive = no such curve, though single readings can be large or run the other way.

SMILES | CHX counter | Shiga toxin inh | HCMV inh | Pf growth 96h | Pf growth 48h
Cc1ccc(C(=O)NNC(=O)c2ccc3ccccc3c2O)cc1 | 2 | 1 | 90 | 24% | 0%
O=C(C1CCN(S(=O)(=O)c2cccnc2)CC1)N1CCN(C2CCCC2)CC1 | 4 | 12 | nt | 10µM* | 0%
CCn1c(=S)sc2c(=O)n(-c3ccccc3)c(SC)nc21 | 1 | -6 | -61* | -2% | ?
O=C(c1ccccc1)c1ccccc1 | 3 | -3 | 34 | 6% | 8%
COc1cccc(C(=O)Nc2cnc(NC(=O)c3ccco3)cc2C)c1 | 16* | 47* | -35 | 5.2µM* | 12%
COC(=O)Cc1nc(Nc2ccccc2)sc1C | 12* | 10 | ? | 42% | 17%
COc1cc(/C=C/C(=O)OCC(=O)c2ccc[nH]2)cc(OC)c1OC | nt | nt | 61 | nt | nt
CCc1nc2cc3sc(CC)nc3cc2s1 | 25* | 74* | 306 | ? | 404%
CC(=O)c1cc(-c2ccccc2)n(CC(=O)NCc2ccccc2C)c1C | nt | nt | 7 | nt | nt
Cc1ccccc1-c1noc(-c2cc(C(C)C)[nH]n2)n1 | nt | nt | 38 | nt | nt
CC1CCc2c(sc(/N=C/c3ccco3)c2C(N)=O)C1 (configuration not stated) | 38* | 74* | 34 | 13% | 92%
CCNC(=O)C1(C)CCCN(C(=O)c2ccc(OC)c(F)c2)C1 (configuration not stated) | nt | nt | 2 | nt | nt
CCOC(=O)[C@]12CCCC=C1N(Cc1ccc(Cl)cc1Cl)C(=O)[C@H](CC(=O)NCc1ccc(OC)c(OC)c1)C2 | nt | nt | -71* | nt | nt
COc1ccc(OCC(O)Cn2c(N)nc3c2c(=O)[nH]c(=O)n3C)cc1 (configuration not stated) | -1 | -7 | 7 | 0% | 3%
Cc1ccc(C(=O)Nc2nc3ccc(S(C)(=O)=O)cc3s2)s1 | 70* | 72 | 114 | 24% | 65%
CCCCc1ccc(S(=O)(=O)N[C@H]2CC[C@@]34CCCN3C(=O)CCC[C@H]4[C@H]2C)cc1 | nt | nt | -1 | nt | nt
CCOC(=O)CC1CCCCN1Cc1cn[nH]c1-c1ccc(F)cc1F (configuration not stated) | 0 | -12 | 0 | -7% | 13%
O=C(COC(=O)c1cccs1)NCc1ccco1 | -2 | 39 | -5 | ? | 2%
CCOc1ccc(S(=O)(=O)N2CCCCC2)cc1NC(=O)CSCc1c(C)noc1C | nt | nt | 9 | ? | ?
CCOC(=O)N1CCC(n2c(SCC(=O)Nc3nccs3)nc3ccsc3c2=O)CC1 | -4 | -8 | -90* | 22% | ?
O=C(CSc1nc(-c2cccc(Cl)c2)nc2cc(=O)[nH]n12)Nc1ccccc1 | nt | nt | 0 | nt | nt
Clc1cccc(Cl)c1Cn1cnc2c(N3CCCCCC3)ncnc21 | -1 | -13 | -81* | nt | 10µM*
CN1CCN(c2ccccc2NC(=O)c2ccc([N+](=O)[O-])o2)CC1 | 12 | -14 | nt | 40% | ?
Cc1ccc(-c2nc(-c3ccc(Cl)cc3)sc2CC(=O)O)c(C)c1 | 28* | 7 | 19 | ? | 3%
Cc1ccc(N2C(=O)C3N=NN(CC(=O)N4N=C(c5ccccc5)CC4c4ccccc4)C3C2=O)cc1 (configuration not stated) | -5 | -6 | 51 | -25% | 12µM*
SMILES | CHX counter | Shiga toxin inh | HCMV inh | Pf growth 96h | Pf growth 48h
CCOc1ccc(S(=O)(=O)N2CCC(C(=O)NCc3ccncc3)CC2)cc1 | -1 | -2 | 24 | ? | ?
O=C(O)Cn1c(O)c(C2=c3ccccc3=NC2=O)sc1=O | 10 | 21 | 36 | 27% | 12%
C=CCc1ccccc1OCC(O)CNC(=O)c1ccccc1C(=O)O (configuration not stated) | 9 | 15 | -4 | 20% | 0%
COc1cc(/C=N/N(C)S(=O)(=O)c2ccc(C)cc2)cc([N+](=O)[O-])c1O | -1 | -2 | 0 | ? | -2%
CCOC(=O)N1CCN(CCc2ccccc2)CC1 | -3 | -10 | ? | 10µM* | 26%
Brc1ccc(-c2nnc(Cc3ccccc3)o2)cc1 | 58* | 81* | 33 | 116% | 139%
CCOC(=O)c1ccc(NC(=S)NCCCN2CCCC2=O)cc1 | 4 | -6 | -28 | 2.6µM* | 44%
CCc1ccc(NC(=O)Cn2c(=O)n(CCCCC(=O)NCc3ccc4c(c3)OCO4)c(=O)c3ccccc32)cc1 | nt | nt | -39 | nt | nt
Cc1cc(NC(=O)COc2ccccc2)ccc1Cl | 50* | 107* | 4 | ? | 68%
CCC(CC)N1CCN(C(=O)c2cccc(Cl)c2)CC1 | 1 | -2 | -26 | 13µM* | 16%
CC(N)C(=O)NC(C(=O)NC(C)C(=O)Nc1cccc2ccccc12)C(C)C (configuration not stated) | nt | nt | 1 | nt | nt
O=C(Cc1ccccc1)N/N=C/c1ccccc1F | -2 | 58* | nt | -10% | 43%
Cc1nn(-c2ccccc2)c(N2CCCCC2)c1/C=N/NC(=O)c1ccncc1 | 0 | 24 | 1 | ? | ?
Cc1cc(C)cc(NC(=O)Cn2nnc(C(=O)Nc3cc(C)cc(C)c3)c2N)c1 | nt | nt | -83* | nt | nt
Cc1c(N(C)S(=O)(=O)c2cccc(C(=O)NCc3cccnc3)c2)c(=O)n(-c2ccccc2)n1C | nt | nt | 44 | nt | nt
CCOC(=O)NC(Nc1sc2c(c1C(=O)OC)CCN(C)C2)(C(F)(F)F)C(F)(F)F | 1 | 13 | 44 | 6.6µM* | ?
CC[C@@H](NCCCn1ccc(NC(=O)OCc2ccccc2)nc1=O)c1ccccc1 | nt | nt | -13 | nt | nt
c1ccc(CN(Cc2ccccc2)c2c3c(nc4ncnn24)CCC3)cc1 | 0 | 21 | -94* | ? | ?
Cc1nn2c(-c3ccccc3)ccnc2c1Br | -2 | 4 | -34 | 23% | -1%[0.00184 µM]
CCn1cc(C(=O)O)c(=O)c2cnc(N3CCN(C(=S)Nc4ccccc4C(F)(F)F)CC3)nc21 | -1 | 1 | -16 | 0% | -20%
CC(C)S(=O)(=O)c1csc(C(=O)Nc2ccc(F)cc2)c1N | 42* | 53 | 72 | 328% | 228%
COc1cc(OC)cc(C(=O)N[C@H](C(=O)OCC(=O)NC(=O)c2cccn2C)C(C)C)c1 | -7 | -13 | -10 | 17% | -32%
O=C(Nc1cccc(-c2csc(Nc3ccccc3)n2)c1)c1ccccc1 | 31* | 84* | -16 | 16% | 31%
O=C(CSc1ccnc(=O)[nH]1)NCc1ccc(F)cc1 | nt | nt | 0 | nt | nt
CC(C)(C)c1ccc(C(=O)N2CCN(CCNC(=O)C(=O)NCc3ccccc3)CC2)cc1 | 6 | 12 | -38 | ? | ?
Cc1ccc(C2CC(=O)Oc3cc(C)c(Cl)c(C)c32)cc1 (configuration not stated) | 3 | i | nt | nt | nt
C#CCOCCOCCOCCNc1nc(N2CCN(C(=O)[C@H]([C@@H](C)CC)n3cc([C@@H](N)CO)nn3)CC2)nc(N2CCN(C(=O)[C@H](Cc3ccc(O)cc3)n3cc([C@@H](N)CC(C)C)nn3)CC2)n1 | -1 | 2 | -14 | 0% | ?
CCN1C(=NCc2cc(OC)c(OC)c(OC)c2)N[C@@H](c2ccccc2)C(C(=O)OC)=C1C | -2 | -5 | nt | 4.7µM* | -23%
COCCNS(=O)(=O)c1ccc2c(c1)oc(=O)c1cc(S(=O)(=O)NCCOC)ccc12 | -2 | -5 | nt | 1.9µM* | ?
